{"source": "the supplement of paper PMC6378613", "compound": "Cc1ccc(-c2ccc3c(ccc4sc5c(c43)NC[C@@H](C)NC5=O)n2)cn1", "test": "kinase activity remaining relative to vehicle control; higher = less inhibition", "description": "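In vitro radiometric kinase profiling of the MK2 inhibitor PF-3644022 at 0.1, 1 and 10 µM against a panel of kinases (MRC International Centre for Kinase Profiling, Dundee). Read-out is % kinase activity remaining relative to the vehicle control, mean of n=2.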", "data": [{"target": "LKB1 (UniProt Q15831)", "values": [{"measurement": "kinase activity remaining", "setting": "inhibitor concentration 0.1 µM", "result": 118, "unit": "%"}, {"measurement": "kinase activity remaining", "setting": "inhibitor concentration 1 µM", "result": 103, "unit": "%"}, {"measurement": "kinase activity remaining", "setting": "inhibitor concentration 10 µM", "result": 97, "unit": "%"}]}, {"target": "FGF-R1", "values": [{"measurement": "kinase activity remaining", "setting": "inhibitor concentration 0.1 µM", "result": 95, "unit": "%"}, {"measurement": "kinase activity remaining", "setting": "inhibitor concentration 1 µM", "result": 91, "unit": "%"}, {"measurement": "kinase activity remaining", "setting": "inhibitor concentration 10 µM", "result": 68, "unit": "%"}]}, {"target": "MARK4 (UniProt Q96L34)", "sequence (Q96L34 whole entry, looked up)": "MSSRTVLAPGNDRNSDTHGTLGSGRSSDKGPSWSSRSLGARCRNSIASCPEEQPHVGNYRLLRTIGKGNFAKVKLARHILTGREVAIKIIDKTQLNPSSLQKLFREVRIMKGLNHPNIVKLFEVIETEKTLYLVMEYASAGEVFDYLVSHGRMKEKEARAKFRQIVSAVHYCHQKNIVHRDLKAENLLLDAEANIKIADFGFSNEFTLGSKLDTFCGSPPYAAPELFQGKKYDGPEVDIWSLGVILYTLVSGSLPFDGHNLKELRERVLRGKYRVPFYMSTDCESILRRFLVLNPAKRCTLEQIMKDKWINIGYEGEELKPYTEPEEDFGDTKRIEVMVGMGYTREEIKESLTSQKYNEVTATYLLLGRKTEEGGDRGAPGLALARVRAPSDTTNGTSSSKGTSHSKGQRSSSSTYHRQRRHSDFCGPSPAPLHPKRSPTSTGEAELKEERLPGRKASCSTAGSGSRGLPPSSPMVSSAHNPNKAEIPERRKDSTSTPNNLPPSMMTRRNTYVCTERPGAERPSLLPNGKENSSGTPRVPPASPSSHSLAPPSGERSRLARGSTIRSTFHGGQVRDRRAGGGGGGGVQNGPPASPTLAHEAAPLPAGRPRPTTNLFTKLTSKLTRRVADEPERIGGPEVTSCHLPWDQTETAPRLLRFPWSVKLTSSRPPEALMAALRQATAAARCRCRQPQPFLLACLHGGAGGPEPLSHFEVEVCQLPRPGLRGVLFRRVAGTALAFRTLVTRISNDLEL", "values": [{"measurement": "kinase activity remaining", "setting": "inhibitor concentration 0.1 µM", "result": 107, "unit": "%"}, {"measurement": "kinase activity remaining", "setting": "inhibitor concentration 1 µM", "result": 87, "unit": "%"}, {"measurement": "kinase activity remaining", "setting": "inhibitor concentration 10 µM", "result": 49, "unit": "%"}]}, {"target": "TTBK1 (UniProt Q5TCY1)", "sequence (Q5TCY1 whole entry, looked up)": "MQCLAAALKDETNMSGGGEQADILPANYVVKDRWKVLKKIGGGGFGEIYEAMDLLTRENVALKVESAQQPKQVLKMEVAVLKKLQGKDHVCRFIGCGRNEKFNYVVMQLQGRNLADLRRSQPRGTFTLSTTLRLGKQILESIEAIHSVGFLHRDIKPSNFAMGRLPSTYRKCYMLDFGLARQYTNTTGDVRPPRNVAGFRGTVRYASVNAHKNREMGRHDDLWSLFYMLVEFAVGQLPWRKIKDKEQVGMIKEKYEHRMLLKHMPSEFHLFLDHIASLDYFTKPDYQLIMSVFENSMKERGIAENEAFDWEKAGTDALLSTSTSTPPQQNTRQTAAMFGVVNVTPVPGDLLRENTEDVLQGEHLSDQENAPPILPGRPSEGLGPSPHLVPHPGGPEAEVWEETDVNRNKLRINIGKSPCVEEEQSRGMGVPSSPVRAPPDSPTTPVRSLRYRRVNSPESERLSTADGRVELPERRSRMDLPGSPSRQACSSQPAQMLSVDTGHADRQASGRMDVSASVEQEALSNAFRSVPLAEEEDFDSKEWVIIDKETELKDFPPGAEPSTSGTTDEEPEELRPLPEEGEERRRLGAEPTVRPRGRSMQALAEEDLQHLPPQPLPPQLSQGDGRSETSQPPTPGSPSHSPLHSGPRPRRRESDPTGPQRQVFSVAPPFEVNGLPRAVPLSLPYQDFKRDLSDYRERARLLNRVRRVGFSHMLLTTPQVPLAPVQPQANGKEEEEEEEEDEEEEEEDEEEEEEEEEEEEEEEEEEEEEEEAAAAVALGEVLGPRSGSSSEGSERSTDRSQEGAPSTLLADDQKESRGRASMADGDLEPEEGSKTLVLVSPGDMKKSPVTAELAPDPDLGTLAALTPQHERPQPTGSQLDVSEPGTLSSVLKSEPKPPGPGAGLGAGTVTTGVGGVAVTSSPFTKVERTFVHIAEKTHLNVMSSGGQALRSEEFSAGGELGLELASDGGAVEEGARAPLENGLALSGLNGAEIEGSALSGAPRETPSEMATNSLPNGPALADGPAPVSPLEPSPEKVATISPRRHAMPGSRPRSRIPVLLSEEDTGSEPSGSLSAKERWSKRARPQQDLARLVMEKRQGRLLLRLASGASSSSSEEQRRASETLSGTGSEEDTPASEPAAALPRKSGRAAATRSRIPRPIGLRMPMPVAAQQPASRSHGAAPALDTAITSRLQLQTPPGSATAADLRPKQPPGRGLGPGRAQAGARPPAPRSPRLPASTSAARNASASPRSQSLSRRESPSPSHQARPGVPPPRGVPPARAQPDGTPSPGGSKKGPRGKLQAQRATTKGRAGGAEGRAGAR", "values": [{"measurement": "kinase activity remaining", "setting": "inhibitor concentration 0.1 µM", "result": 103, "unit": "%"}, {"measurement": "kinase activity remaining", "setting": "inhibitor concentration 1 µM", "result": 104, "unit": "%"}, {"measurement": "kinase activity remaining", "setting": "inhibitor concentration 10 µM", "result": 96, "unit": "%"}]}, {"target": "NUAK1 (UniProt O60285)", "sequence (O60285 whole entry, looked up)": "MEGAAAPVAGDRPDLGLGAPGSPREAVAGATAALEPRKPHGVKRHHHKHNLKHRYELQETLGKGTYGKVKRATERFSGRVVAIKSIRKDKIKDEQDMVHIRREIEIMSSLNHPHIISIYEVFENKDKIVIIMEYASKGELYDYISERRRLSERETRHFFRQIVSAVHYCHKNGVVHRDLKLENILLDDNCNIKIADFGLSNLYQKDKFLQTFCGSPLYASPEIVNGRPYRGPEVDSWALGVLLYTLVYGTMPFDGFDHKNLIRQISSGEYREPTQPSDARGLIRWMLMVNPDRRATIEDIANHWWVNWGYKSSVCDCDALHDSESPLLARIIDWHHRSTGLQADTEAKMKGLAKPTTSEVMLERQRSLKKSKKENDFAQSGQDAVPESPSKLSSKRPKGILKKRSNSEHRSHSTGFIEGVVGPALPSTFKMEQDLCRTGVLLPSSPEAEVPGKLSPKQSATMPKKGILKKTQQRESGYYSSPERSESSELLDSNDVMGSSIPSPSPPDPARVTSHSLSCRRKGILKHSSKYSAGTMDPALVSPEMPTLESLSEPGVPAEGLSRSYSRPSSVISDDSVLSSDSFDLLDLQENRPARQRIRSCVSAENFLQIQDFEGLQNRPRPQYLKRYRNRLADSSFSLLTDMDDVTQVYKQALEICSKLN", "values": [{"measurement": "kinase activity remaining", "setting": "inhibitor concentration 0.1 µM", "result": 112, "unit": "%"}, {"measurement": "kinase activity remaining", "setting": "inhibitor concentration 1 µM", "result": 102, "unit": "%"}, {"measurement": "kinase activity remaining", "setting": "inhibitor concentration 10 µM", "result": 58, "unit": "%"}]}, {"target": "Aurora B", "values": [{"measurement": "kinase activity remaining", "setting": "inhibitor concentration 0.1 µM", "result": 109, "unit": "%"}, {"measurement": "kinase activity remaining", "setting": "inhibitor concentration 1 µM", "result": 99, "unit": "%"}, {"measurement": "kinase activity remaining", "setting": "inhibitor concentration 10 µM", "result": 64, "unit": "%"}]}, {"target": "CK2", "values": [{"measurement": "kinase activity remaining", "setting": "inhibitor concentration 0.1 µM", "result": 100, "unit": "%"}, {"measurement": "kinase activity remaining", "setting": "inhibitor concentration 1 µM", "result": 97, "unit": "%"}, {"measurement": "kinase activity remaining", "setting": "inhibitor concentration 10 µM", "result": 93, "unit": "%"}]}, {"target": "TTK (UniProt P33981)", "sequence (P33981 whole entry, looked up)": "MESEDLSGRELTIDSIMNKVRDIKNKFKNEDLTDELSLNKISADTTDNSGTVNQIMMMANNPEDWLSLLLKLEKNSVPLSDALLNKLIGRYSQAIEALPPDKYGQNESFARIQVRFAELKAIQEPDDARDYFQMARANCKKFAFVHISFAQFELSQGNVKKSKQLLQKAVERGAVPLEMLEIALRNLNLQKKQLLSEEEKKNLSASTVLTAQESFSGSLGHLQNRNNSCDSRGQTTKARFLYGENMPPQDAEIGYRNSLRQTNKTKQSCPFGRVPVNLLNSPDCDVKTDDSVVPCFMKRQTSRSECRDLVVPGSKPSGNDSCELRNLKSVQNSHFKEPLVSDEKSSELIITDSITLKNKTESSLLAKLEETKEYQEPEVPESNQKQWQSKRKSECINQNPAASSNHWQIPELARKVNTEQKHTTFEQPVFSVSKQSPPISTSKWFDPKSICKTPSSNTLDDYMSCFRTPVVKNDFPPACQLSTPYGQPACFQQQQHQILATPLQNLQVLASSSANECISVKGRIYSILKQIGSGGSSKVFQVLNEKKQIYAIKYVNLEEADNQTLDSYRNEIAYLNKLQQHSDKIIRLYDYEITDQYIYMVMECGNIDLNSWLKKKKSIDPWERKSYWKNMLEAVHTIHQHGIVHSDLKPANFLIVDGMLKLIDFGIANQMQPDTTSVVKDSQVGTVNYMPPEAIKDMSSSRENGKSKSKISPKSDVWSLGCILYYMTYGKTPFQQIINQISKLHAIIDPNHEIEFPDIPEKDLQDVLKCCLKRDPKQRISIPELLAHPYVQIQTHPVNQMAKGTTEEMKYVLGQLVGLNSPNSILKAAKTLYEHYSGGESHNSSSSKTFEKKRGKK", "values": [{"measurement": "kinase activity remaining", "setting": "inhibitor concentration 0.1 µM", "result": 117, "unit": "%"}, {"measurement": "kinase activity remaining", "setting": "inhibitor concentration 1 µM", "result": 101, "unit": "%"}, {"measurement": "kinase activity remaining", "setting": "inhibitor concentration 10 µM", "result": 84, "unit": "%"}]}, {"target": "MKK1", "values": [{"measurement": "kinase activity remaining", "setting": "inhibitor concentration 0.1 µM", "result": 101, "unit": "%"}, {"measurement": "kinase activity remaining", "setting": "inhibitor concentration 1 µM", "result": 97, "unit": "%"}, {"measurement": "kinase activity remaining", "setting": "inhibitor concentration 10 µM", "result": 69, "unit": "%"}]}, {"target": "ERK8 (UniProt Q8TD08)", "sequence (Q8TD08 whole entry, looked up)": "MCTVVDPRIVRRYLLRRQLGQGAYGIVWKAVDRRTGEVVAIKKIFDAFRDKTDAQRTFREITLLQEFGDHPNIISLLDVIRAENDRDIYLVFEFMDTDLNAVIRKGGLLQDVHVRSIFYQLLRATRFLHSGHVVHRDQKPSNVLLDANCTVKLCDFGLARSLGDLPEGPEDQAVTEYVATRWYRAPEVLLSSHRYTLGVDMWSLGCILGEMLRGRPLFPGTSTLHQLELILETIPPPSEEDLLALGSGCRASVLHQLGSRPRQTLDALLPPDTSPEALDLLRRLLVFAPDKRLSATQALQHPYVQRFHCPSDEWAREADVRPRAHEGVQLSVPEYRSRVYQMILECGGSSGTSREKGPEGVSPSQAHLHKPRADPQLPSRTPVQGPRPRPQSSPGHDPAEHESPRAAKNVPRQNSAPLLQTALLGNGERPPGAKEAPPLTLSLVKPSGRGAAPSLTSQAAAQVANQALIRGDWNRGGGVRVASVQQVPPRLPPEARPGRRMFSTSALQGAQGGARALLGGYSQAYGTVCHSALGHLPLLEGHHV", "values": [{"measurement": "kinase activity remaining", "setting": "inhibitor concentration 0.1 µM", "result": 96, "unit": "%"}, {"measurement": "kinase activity remaining", "setting": "inhibitor concentration 1 µM", "result": 79, "unit": "%"}, {"measurement": "kinase activity remaining", "setting": "inhibitor concentration 10 µM", "result": 38, "unit": "%"}]}, {"target": "WNK1 (UniProt Q9H4A3)", "values": [{"measurement": "kinase activity remaining", "setting": "inhibitor concentration 0.1 µM", "result": 113, "unit": "%"}, {"measurement": "kinase activity remaining", "setting": "inhibitor concentration 1 µM", "result": 108, "unit": "%"}, {"measurement": "kinase activity remaining", "setting": "inhibitor concentration 10 µM", "result": 119, "unit": "%"}]}, {"target": "TBK1 (UniProt Q9UHD2)", "sequence (Q9UHD2 whole entry, looked up)": "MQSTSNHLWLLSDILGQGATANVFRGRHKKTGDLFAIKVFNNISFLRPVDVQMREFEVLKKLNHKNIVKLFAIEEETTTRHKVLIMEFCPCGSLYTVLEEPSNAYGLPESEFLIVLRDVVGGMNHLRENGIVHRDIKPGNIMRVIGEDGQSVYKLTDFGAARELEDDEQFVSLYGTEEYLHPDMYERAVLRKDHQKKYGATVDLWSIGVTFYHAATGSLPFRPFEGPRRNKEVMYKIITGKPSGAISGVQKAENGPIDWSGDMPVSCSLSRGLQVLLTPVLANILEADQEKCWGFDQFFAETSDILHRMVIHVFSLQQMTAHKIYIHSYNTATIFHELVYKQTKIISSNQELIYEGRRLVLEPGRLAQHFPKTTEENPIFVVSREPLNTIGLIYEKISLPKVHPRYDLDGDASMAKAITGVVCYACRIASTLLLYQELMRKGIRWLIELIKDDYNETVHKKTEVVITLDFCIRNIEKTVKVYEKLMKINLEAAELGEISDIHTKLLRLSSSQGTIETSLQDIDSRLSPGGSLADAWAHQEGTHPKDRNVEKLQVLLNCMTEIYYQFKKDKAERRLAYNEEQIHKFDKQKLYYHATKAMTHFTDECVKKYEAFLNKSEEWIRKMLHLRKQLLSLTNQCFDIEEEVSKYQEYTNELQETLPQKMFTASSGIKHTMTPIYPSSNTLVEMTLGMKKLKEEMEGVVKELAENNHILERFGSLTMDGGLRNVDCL", "values": [{"measurement": "kinase activity remaining", "setting": "inhibitor concentration 0.1 µM", "result": 110, "unit": "%"}, {"measurement": "kinase activity remaining", "setting": "inhibitor concentration 1 µM", "result": 87, "unit": "%"}, {"measurement": "kinase activity remaining", "setting": "inhibitor concentration 10 µM", "result": 96, "unit": "%"}]}, {"target": "S6K1", "values": [{"measurement": "kinase activity remaining", "setting": "inhibitor concentration 0.1 µM", "result": 99, "unit": "%"}, {"measurement": "kinase activity remaining", "setting": "inhibitor concentration 1 µM", "result": 95, "unit": "%"}, {"measurement": "kinase activity remaining", "setting": "inhibitor concentration 10 µM", "result": 80, "unit": "%"}]}]}
